# E coli growth-1: E. coli growth inhibition, primary screen, OD600; Escherichia coli growth, 23 h; hits give low values; OD600 absorbance (no concentration beside the values); actives 0.21% (n = 330,000); AID 1053175, 2014;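 active = OD600 absorbance below the run mean of sample wells minus 3.6 SD, in any replicate, cut at about 0.56 in these data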
# Tat export inh: E. coli Tat export inhibitors, primary screen, MC4100, TorA-mCherry reporter, fluorescence, single point; inhibition, % at 10 µM; actives 0.036% (n = 340,000); AID 488895, 2010;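 active = mean replicate inhibition at least 50% and at least half of replicates individually reaching 50%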;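 note: exported cargo escapes ClpAP degradation while cytoplasmic cargo is degraded and loses fluorescence; 0% = median of neutral control wells and 100% = median of NaSCN control wells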
# AddAB inh: growth inhibition of E. coli expressing H. pylori AddAB, primary screen, AddAB inhibitor project, absorbance; inhibition, % at 11.9 µM; AID 435030, 2010; actives 0.29% (n = 330,000); in the data active = inhibition above about 12%;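 note: 0% = vehicle wells of infected cells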
# phage Ecoli inh: growth loss of phage-infected E. coli, primary screen, RecBCD inhibitor project, absorbance, with phage, HTS | inhibition, % at 11.9 µM | actives 0.26% (n = 360,000); in the data active = inhibition above about 11%
# E coli growth-2: E. coli V3065 growth inhibition, primary screen, counter-screen for AddAB inhibitor project, absorbance, OD600; 18 h; inhibition, % at 11.9 µM; actives 0.27% (n = 330,000); AID 449728, 2010;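 active = inhibition above the campaign's mean inhibition across all tested compounds plus 3 SD, cut at about 9.9% in these data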;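 note: uninfected addAB+ strain grown without phage in ampicillin broth; 0% = DMSO wells and 100% = ciprofloxacin 0.95 µg/ml wells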
# AddAB conf: growth loss of phage-infected E. coli expressing H. pylori AddAB, confirmation, AddAB inhibitor project, absorbance, E. coli V3065, T4 phage, triplicate. inhibition, % at 11.9 µM. actives 64% (n = 880). shares compounds with AddAB inh. OD; T4 phage with gene 2 nonsense mutations;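 active = mean inhibition above a set limit taken from the earlier primary screen, cut at about 13% in these data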;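 note: higher means less bacterial growth since AddAB block lets phage replicate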
# RecBCD counter: growth loss of RecBCD+ E. coli with mutant T4 phage, counter-screen for AddAB inhibitor project, absorbance, V66 E. coli; shares compounds with AddAB inh; OD growth; inhibition, % at 11.9 µM; actives 73% (n = 880); AID 488955, 2010;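 active = mean inhibition above the mean of solvent-only control wells plus 3 SD, cut at about 4% in these data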;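 note: optical density read after an 18 h incubation at 37 °C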
# Bact viability: bacterial viability inhibition counter-screen, confirmation, counter-screen for AddAB inhibitor project, absorbance; shares compounds with AddAB inh; inhibition, % at 11.9 µM; absorbance (AddAB counterscreen); actives 35% (n = 880); in the data active = inhibition above about 25%
# RecBCD conf: growth loss of phage-infected RecBCD+ E. coli, confirmation, RecBCD inhibitor project, absorbance, E. coli V66, T4 gene 2 phage. shares compounds with phage Ecoli inh. E. coli V66 + T4 2- phage, growth OD. inhibition, % at 11.9 µM. actives 45% (n = 890). AID 651982, 2013;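 active = mean inhibition over triplicates exceeding the hit threshold derived in the original primary screen, cut at about 11% in these data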
# Ecoli viability: E. coli viability inhibition, counter-screen for RecBCD inhibitor project, absorbance, high throughput; shares compounds with phage Ecoli inh; absorbance (OD) growth; inhibition, % at 11.9 µM; actives 29% (n = 890); AID 651983, 2013; in the data active = inhibition above about 20%;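 note: E. coli strain V66 grown with compound alone and no phage infection; 0% = bacteria with DMSO vehicle only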
# AddAB phage OD: growth loss of phage-infected AddAB-carrying E. coli, confirmation, counter-screen for RecBCD inhibitor project, absorbance, E. coli V3065, T4 phage | shares compounds with phage Ecoli inh | inhibition, % at 11.9 µM | AID 651984, 2013 | E. coli expressing H. pylori AddAB + T4 phage, OD growth; gene 2 mutant T4, recBCD-deleted host | actives 45% (n = 890);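 active = mean inhibition above the solvent-only control wells' mean plus 3 SD, cut at about 22% in these data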;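 note: higher means less bacterial growth from phage killing when AddAB is blocked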
# The depositor's hits bear a star; / = no result given; ! = not active in a repeat. The list is not random: actives were taken first. Their share in the collection is about 0.51%.
SMILES,E coli growth-1,Tat export inh,AddAB inh,phage Ecoli inh,E coli growth-2,AddAB conf,RecBCD counter,Bact viability,RecBCD conf,Ecoli viability,AddAB phage OD
COc1ccc2c(c1)OCC1C2N2C(=O)CNC(=O)[C@@]2(C)C1c1ccccc1 (some centres undefined),0.68,/,/,/,/,/,/,/,/,/,/
Cc1ccc(C)c(S(=O)(=O)N2CCN(Cc3ccc(O)c4ncccc34)CC2)c1,0.66,1,17*,17*,16*,13*,15*,10,8,13,19
O=C(NNC(=O)c1cc(Br)ccc1O)c1csc(N2CCOCC2)n1,/,-3,37*,/,33*,27*,27*,27*,/,/,/
O=C1CCC(=O)N(O)CCCCCNC(=O)CCC(=O)N(O)CCCCNC(=O)CCC(=O)N(O)CCCCCN1,0.67,-5,31*,22*,28*,26*,23*,13,16*,20*,21
COc1cc(OC)c(OC)cc1C=NNc1ccc(Cl)nn1,0.7,/,/,/,/,/,/,/,/,/,/
O=C(N/N=C/c1ccc(O)cc1O)C(=O)N/N=C/c1ccc(O)cc1O,/,3,28*,22*,30*,22*,24*,21,19*,21*,29*
COc1ccc(N/N=C(/N=Nc2nc(C)cc(=O)[nH]2)c2ccccc2)cc1,/,-17,19*,22*,20*,24*,20*,21,14*,13,19
CC(C)c1c(C(=O)NN=Cc2cccc3ccccc23)nnn1-c1nonc1N,0.69,/,/,/,/,/,/,/,/,/,/
COc1ccc(C=NNC(=S)Nc2c(C)n(C)n(-c3ccccc3)c2=O)cc1OC,0.67,/,/,/,/,/,/,/,/,/,/
CC(C)CC(CNC(=O)OC(C)(C)C)NC(=O)c1nc[nH]c1C(=O)NC(CC(C)C)C(=O)CNCC(CC(C)C)NC(=O)c1nc[nH]c1C(=O)NC(Cc1c[nH]c2ccccc12)C(=O)OC(C)(C)C (centres undefined),0.63,/,/,/,/,/,/,/,/,/,/
CO[C@@]1(NC(=O)C2SC(=C(C(N)=O)C(=O)O)S2)C(=O)N2C(C(=O)O)=C(CSc3nnnn3C)CS[C@@H]21 (some centres undefined),/,-79,97*,100*,97*,101*,101*,101*,103*,105*,103*
CCN(N=Cc1ccc(N(C)C)cc1)c1nc2ccccc2[nH]1,0.73,/,/,/,/,/,/,/,/,/,/
On1onc2c3cc(-c4ccccc4)nc3ccc21,0.47*,-12,11,13*,11*,/,/,/,7,11,4
COc1cc(/C=N/NC(=O)c2ccncc2)ccc1O,/,-9,-2,100*!,-3,/,/,/,-2,-1,-1
CCOC(=O)N1CCN(C(=O)c2cc3c(s2)-c2ccccc2OC3)CC1,0.7,3,0,4,2,/,/,/,/,/,/
O=C(O)c1ccccc1NC(c1ccccc1)c1ccc2cccnc2c1O (centres undefined),/,12,/,10,/,/,/,/,/,/,/
O=c1cc(CSc2nnc(Nc3ccccc3)s2)nc2sccn12,0.68,-8,1,4,2,/,/,/,/,/,/
O=C(OCc1nnc(-c2ccccc2)o1)c1ccc([N+](=O)[O-])o1,0.66,-2,1,6,3,/,/,/,/,/,/
